Test [1] in a line: qHTS assay to identify small molecule antagonists of the retinoid-related orphan receptor gamma (ROR-gamma) signaling pathway - cell viability counter screen (AID 1159520). Note: % is set by controls: 0 for no effect and ±100 for the full control effect; nearly all actives have a fitted effect of over 50% in size. The method, boiled down:
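Cytotoxicity was read from cellular ATP (CellTiter-Glo luminescence) after 16 hr at 37 C with 1 uM doxycycline induction. The inducer was added 2 hr after compound transfer to Tet-on ROR gamma CHO cells.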

Test [2] addresses Nuclear receptor ROR-gamma (Homo sapiens) (UniProt P51449). The test can be described thus: qHTS assay to identify small molecule antagonists of the retinoid-related orphan receptor gamma (ROR-gamma) signaling pathway (AID 1159521; note: nearly all actives have a fitted effect of over 50% in size; note: potency is the fitted concentration of half-maximal effect;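 for activity change, negative = inhibition: CHO cells with doxycycline inducible ROR-gamma driving an RORE luciferase reporter; top concentration of the series differs between compounds; % is set by controls: 0 for no effect and ±100 for the full control effect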). Summed up:
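Tet-on ROR-gamma CHO cells with ROR response element-luciferase reporter; compounds added 2 hr before 1 uM doxycycline induction, then 16 hr at 37 C. Antagonism scored as decreased ONE-Glo luminescence.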

Test [3] can be described thus: qHTS assay to identify small molecule agonists of the AP-1 signaling pathway - cell viability counter screen (AID 1159525; calls by dose curve; note: nearly all actives have a fitted effect of over 55% in size; note: potency is the fitted concentration of half-maximal effect). The method, boiled down: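 Luminescent ATP readout (Cell Titer Glo, 30 min RT), normalised to DMSO and tetra n-octyl ammonium bromide controls. Cells were ME-180 AP-1-bla in 0.5% dialyzed FBS Opti-MEM, with a 5 h, 37 °C compound exposure.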
Test [4] can be described thus: qHTS assay to identify small molecule agonists of the AP-1 signaling pathway (AID 1159526; calls by dose curve; note: % is set by controls: 0 for no effect and ±100 for the full control effect).
For test [5], the target named is Retinoic acid receptor RXR-alpha (Homo sapiens) (UniProt P19793). The test can be described thus: qHTS assay to identify small molecule agonists of the RXR signaling pathway (AID 1159527; calls by dose curve; note: % is set by controls: 0 for no effect and ±100 for the full control effect; nearly all actives have a fitted effect of over 35% in size). The method, boiled down:
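GeneBLAzer RXR-alpha-UAS-bla HEK 293T cells in 2% charcoal-stripped FBS medium were exposed to compounds for 16 hr at 37 C in agonist mode. Beta-lactamase reporter read as 460/530 nm FRET ratio after 2 hr substrate loading.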

A short description of test [6]: qHTS assay to identify small molecule agonists of the RXR signaling pathway - cell viability counter screen (AID 1159529). For activity change, negative = cytotoxicity: series mostly up to about 77 µM; % is set by controls: 0 for no effect and ±100 for the full control effect. Note: nearly all actives have a fitted effect of over 50% in size. Note: potency is the fitted concentration of half-maximal effect. Summed up: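 RXR-alpha-UAS-bla HEK 293T cells in medium with 2% charcoal-stripped FBS were pre-incubated 5 hr, then compound-treated 16 hr at 37 C. Viability was read by CellTiter-Glo luminescence in the same wells as the beta-lactamase assay, with tetraoctyl ammonium bromide as positive control.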

The nature of test [7]: qHTS assay to identify small molecule antagonists of the peroxisome proliferator-activated receptor delta (PPARd) signaling pathway - cell viability counter screen (AID 743213). Note: potency is the fitted concentration of half-maximal effect; nearly all actives have a fitted effect of over 50% in size. The method, boiled down: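 Cytotoxicity counter screen: CellTiter-Glo luminescence read 30 min after addition, in the same wells as the reporter assay. There, PPARd UAS-bla HEK293H cells (3000/well) were treated 17 h at 37 C with compound and 300 nM L165041.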

The nature of test [8]: qHTS assay to identify small molecule agonists of the farnesoid-X-receptor (FXR) signaling pathway - cell viability counter screen (AID 743218). Note: nearly all actives have a fitted effect of over 45% in size. Note: potency is the fitted concentration of half-maximal effect. Summed up:
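Cytotoxicity counter-screen run in parallel, same wells: FXR-UAS-bla HEK 293T cells dosed 16 h at 37 C, viability read by CellTiter-Glo luminescence after 30 min at room temperature.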

For test [9], the target named is Vitamin D3 receptor (Homo sapiens) (UniProt P11473). The test can be described thus: qHTS assay to identify small molecule antagonists of the vitamin D receptor (VDR) signaling pathway (AID 743223; active = well fitted inhibition curve with a large enough effect in the signal ratio in the repeat runs, not every such curve was filed as active; the % refers to the signal ratio; note: % is set by controls: 0 for no effect and ±100 for the full control effect). Summed up:
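VDR-bla cells were treated with compound plus 3 nM final 1alpha,25-dihydroxyvitamin D3 for 16 h at 37C. Beta-lactamase reporter read by B/G FRET substrate fluorescence after 2 h at room temperature. qHTS format.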

The nature of test [10]: qHTS assay to identify small molecule agonists of the vitamin D receptor (VDR) signaling pathway - cell viability counter screen (AID 743224). Summed up: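 Viability is measured in the same wells as the VDR-bla reporter assay: after 16 h compound treatment and 2 h substrate loading, CellTiter-Glo is added and luminescence read 30 min later.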
Test [11] is described as follows: qHTS assay to identify small molecule antagonists of the vitamin D receptor (VDR) signaling pathway - cell viability counter screen (AID 743225). Summed up: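 VDR-UAS-bla HEK 293T cells were plated and incubated 4 h at 37C, then dosed with compound plus 3 nM (final) 1-alpha,25-dihydroxyvitamin D3 for 16 h. After the 2 h beta-lactamase read, viability in the same wells was read as CellTiter-Glo luminescence after 30 min at room temperature.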

Test [12] can be described thus: qHTS assay to identify small molecule agonists of the peroxisome proliferator-activated receptor delta (PPARd) signaling pathway - cell viability counter screen (AID 743211). Note: potency is the fitted concentration of half-maximal effect; nearly all actives have a fitted effect of over 55% in size. The method, boiled down:
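PPARd-bla HEK293H cells (3000/well) were pre-incubated 5 h at 37 C, then exposed to compound for 17 h at 37 C. After 2 h with LiveBLAzer substrate, CellTiter-Glo was added to the same wells; luminescence read after 30 min at room temperature.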

Test [13] in a line: qHTS assay to identify small molecule antagonists of the farnesoid-X-receptor (FXR) signaling pathway - cell viability counter screen (AID 743221; active = well fitted cell-killing curve with a large enough effect in the repeat runs, not every such curve was filed as active). The method, boiled down:
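GeneBLAzer FXR-UAS-bla HEK 293T cells, compound plus chenodeoxycholic acid (50 uM final), 16 h at 37 C. CellTiter-Glo added to the same wells after the beta-lactamase read; luminescence read after 30 min at room temperature as viability.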

Molecules are shown by their SMILES. Values joined by “and” are separate entries in the source; they are usually repeats but may differ in a detail not shown here. Equal values may be shown once. Inconclusive results are not listed. Unmarked numbers belong to inactive results. Active and inactive are the calls of the source. Unless noted, calls come from the whole dose curve; as a rule, active = well fitted curve in the direction sought with a large enough effect in the repeat runs; inconclusive = weak or mixed curves; inactive = no such curve, though single readings can be large; an effect the other way counts as inactive or inconclusive.

Sequence of Retinoic acid receptor RXR-alpha (Homo sapiens) (P19793 whole entry, looked up): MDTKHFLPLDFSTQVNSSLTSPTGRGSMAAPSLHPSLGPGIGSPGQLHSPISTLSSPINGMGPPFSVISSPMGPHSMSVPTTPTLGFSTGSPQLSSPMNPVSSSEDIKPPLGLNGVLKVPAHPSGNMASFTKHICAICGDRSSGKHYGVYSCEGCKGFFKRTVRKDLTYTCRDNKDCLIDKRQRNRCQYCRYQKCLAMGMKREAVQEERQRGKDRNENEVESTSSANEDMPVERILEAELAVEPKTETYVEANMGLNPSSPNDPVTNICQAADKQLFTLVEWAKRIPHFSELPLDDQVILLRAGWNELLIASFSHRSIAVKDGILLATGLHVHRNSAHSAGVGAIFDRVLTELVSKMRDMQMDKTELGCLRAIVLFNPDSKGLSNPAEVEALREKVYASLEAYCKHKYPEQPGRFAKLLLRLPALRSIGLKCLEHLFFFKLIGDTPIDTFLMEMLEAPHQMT
Sequence of Vitamin D3 receptor (Homo sapiens) (P11473 whole entry, looked up): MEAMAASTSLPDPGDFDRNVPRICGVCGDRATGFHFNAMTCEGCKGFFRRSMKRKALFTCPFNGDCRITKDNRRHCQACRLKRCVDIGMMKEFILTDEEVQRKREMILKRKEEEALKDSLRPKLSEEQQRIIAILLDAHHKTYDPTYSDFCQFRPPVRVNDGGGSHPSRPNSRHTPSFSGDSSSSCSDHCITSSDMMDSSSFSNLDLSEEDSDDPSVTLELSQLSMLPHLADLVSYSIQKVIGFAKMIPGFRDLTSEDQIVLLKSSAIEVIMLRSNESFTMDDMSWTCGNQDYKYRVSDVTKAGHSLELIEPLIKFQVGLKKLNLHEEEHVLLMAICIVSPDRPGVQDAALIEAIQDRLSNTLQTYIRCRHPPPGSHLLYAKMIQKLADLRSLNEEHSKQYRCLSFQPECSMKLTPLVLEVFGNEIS

As for `c1ccc2c(c1)CCC2`, the Potency entry in test [1], in [2], in test [3], in test [4], in test [5] and in test [6] was “inactive” throughout.
With `CCOCOCC`, the Potency result in test [1], in [2], in [3], in test [4], in test [5] and in test [6] was “inactive” each time.
For the compound `CCCCCCCCCCCCCc1ccccc1`, the Potency result in test [1], in [2], in test [3], in test [4], in [5] and in test [6] was “inactive” throughout.
For `CCCC(O)C(O)CO` (configuration not stated), the Potency entry in test [1], in [2], in test [3], in [4] and in [6] was “inactive” each time.
On to `CCCCCCCCCCCCCCCCCO`, for which, in [1], the activity, negative = cytotoxicity was -0.0509% [at 19 µM]. Besides, in [2], the activity change, negative = inhibition was -0.415% [at 19 µM]. Also, the viability change, negative = cytotoxic in test [3] was -0.925% [at 15.8 µM]. The activation was -5.53% [at 15.8 µM] in [4] and 2.15% [at 15.8 µM] in test [5]. Besides, the activity change, negative = cytotoxicity in test [6] is -0.179% [at 15.8 µM].
`C=C/C=C/C=C/CCCCC`: the activity change, negative = inhibition in test [2] was -0.464% [at 19 µM]. Moreover, in test [3], the viability change, negative = cytotoxic was 1.06% [at 15.8 µM]. The results for the activation in test [4] and in test [5] were 2.42% [at 15.8 µM] and -4.02% [at 15.8 µM], respectively. In addition, the activity change, negative = cytotoxicity in test [6] was -9.45% [at 15.8 µM].
On to `CC1=CP(=O)(c2ccccc2)CC1` (configuration not stated), for which the Potency result in test [3], in test [4], in test [5] and in test [6] was “inactive” each time.
On to `Cc1cncc(C)c1`, for which the Potency result in test [2], in [3], in test [4] and in [6] was “inactive” throughout.
Take `CC(C)c1ccccc1N`: the Potency result in test [3], in test [4], in test [5] and in test [6] was “inactive” in each case.
Regarding `C=C(C)CCCC`, the Potency entry in [2], in [3], in test [4], in [5] and in [6] was “inactive” throughout.
`CCCCOC(=O)C(C)CC` (configuration not stated): the Potency is 49 µM (active) in [7] and 24.5 µM (active) in test [10]. Moreover, the Potency entry in [8], in test [9], in test [11], in [1], in test [3] and in test [4] was “inactive” each time. Moreover, the Potency entry in test [6] was “inactive”.
On to `CO[Si](CCCNCCNCCN)(OC)OC`, for which the Potency entry in [1], in test [3], in [4], in [5] and in test [6] was “inactive” each time.
Turning to `COc1ccccc1C=O`, the Potency result in [2], in test [3], in test [4], in test [5] and in test [6] was “inactive” in each case.
Take `Brc1ccccn1`: the Potency entry in test [1], in [3], in [4] and in test [6] was “inactive” throughout.
For `O=C[C@H](O)[C@H](O)[C@H](O)CO`, the Potency entry in test [1], in test [3], in test [4] and in [6] was “inactive” in each case.
Regarding `CC(C)CCOCCC(C)C`, the Potency result in test [1], in [3], in [4], in test [5] and in [6] was “inactive” throughout.
With `CC1=C(/C=C/C(C)=C/C=C/C(C)=C/C(=O)Nc2ccc(O)cc2)C(C)(C)CCC1`, the Potency in test [12] was 3.56 µM (active) and 4.73 µM (active); in [7] it was 12.6 µM (active) and 7.5 µM (active); in test [8], 44.8 µM (active) and 11.9 µM (active); in test [13], 56.4 µM (active) and 26.6 µM (active); in test [10] it was 14.2 µM (active) and 10.6 µM (active); in test [2] it was 19.8 µM (active) and 8.41 µM (active). Also, the Potency was 44.8 µM (active) in [3]; 35.6 µM (active) and 12 µM (active) in test [6].
On to `CCOC(OCC)C(=O)c1ccccc1`, for which the Potency entry in test [2], in [3], in test [4], in test [5] and in [6] was “inactive” in each case.
Consider `OCCCCl`, for which the Potency entry in test [1], in test [3], in test [4] and in test [6] was “inactive” each time.
Take `CC(=O)C=O`: the Potency entry in [2], in [3], in test [4] and in test [6] was “inactive” each time.
For the compound `CCC(=O)CC(C)CC` (configuration not stated), in test [1], the activity, negative = cytotoxicity was 6.35% [at 0.349 µM]. Further, in [2], the activity change, negative = inhibition was 0.102% [at 0.35 µM]. For the same compound, the viability change, negative = cytotoxic in test [3] is 5.42% [at 0.29 µM]. For the same compound, the activation in test [4] is -5.51% [at 0.29 µM]. Also, in test [6], the activity change, negative = cytotoxicity is -1.51% [at 0.29 µM].
`CCCC(C)CCC(C)=O` (configuration not stated): the Potency entry in test [3], in test [4], in test [5] and in test [6] was “inactive” throughout.
On to `COc1cccc(O)c1`, for which the Potency entry in test [1], in [3], in test [4], in [5] and in test [6] was “inactive” throughout.
As for `C#CC(O)CCC` (configuration not stated), the Potency result in test [1], in test [2], in [3], in test [4] and in [6] was “inactive” in each case.
Take `CN1CN(C)CN(C)C1`: the Potency entry in test [1], in test [3], in test [4], in [5] and in [6] was “inactive” throughout.
For `Oc1cc2ccccc2cc1O`, the Potency entry in test [2], in test [3], in test [4] and in [6] was “inactive” each time.
